# Results: PubChem BioAssay
# Unmarked numbers belong to inactive results. Some of the results follow. The source made the active and inactive calls. Cut-off read from the data, not from the text of the source, unless noted: active = inhibition above about 13%; inactive = the rest.
# Legend:
# [1] = compounds interfering with TAMRA-BSA probe, counter-screen for TCR-CD3 interaction inhibitor project, biochemical, fluorescence, TAMRA-labeled BSA (AID 652035; in the data active = inhibition above about 23%;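 note: 0% = buffer low control and 100% = reference high control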); details: TAMRA-labeled BSA probe fluorescence counterscreen; at 9.4 µM; stronger effect = higher value
# [2] = test system: T-cell receptor (TCR)-CD3 interaction, human; test: TCR-CD3 interaction inhibitors, retest, confirmation, biochemical, fluorescence, TAMRA-labeled TCR probe (AID 652036; in the data active = inhibition above about 19%); details: TAMRA-labeled TCR probe fluorescence binding assay; at 9.4 µM; stronger effect = higher value
# [3] = test system: transactivating tegument protein VP16 (Human herpesvirus 1); test: VP16 transactivation reporter inhibitors, counter-screen for SRC2 inhibitor project, cell-based, luminescence, single concentration (AID 652007; in the data active = inhibition above about 36%); details: cell-based VP16 transactivation luciferase reporter, at 8.9 µM, stronger effect = higher value
# [4] = target: Nuclear receptor coactivator 2 (Homo sapiens) (UniProt Q15596); test: SRC2 coactivator transcriptional activity inhibitors, confirmation, cell-based, luminescence, HEK293, triplicate (AID 652008;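 active = mean inhibition above 46.5%, the solvent-only control mean plus 3 SD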;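 note: 0% = DMSO-treated cells and 100% = Gossypol at 36 µM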); details: HEK293 GAL4-SRC2 luciferase reporter, at 8.9 µM, stronger effect = higher value
# Nuclear receptor coactivator 2 (Homo sapiens), sequence (Q15596 whole entry, looked up, the tested form may be a part): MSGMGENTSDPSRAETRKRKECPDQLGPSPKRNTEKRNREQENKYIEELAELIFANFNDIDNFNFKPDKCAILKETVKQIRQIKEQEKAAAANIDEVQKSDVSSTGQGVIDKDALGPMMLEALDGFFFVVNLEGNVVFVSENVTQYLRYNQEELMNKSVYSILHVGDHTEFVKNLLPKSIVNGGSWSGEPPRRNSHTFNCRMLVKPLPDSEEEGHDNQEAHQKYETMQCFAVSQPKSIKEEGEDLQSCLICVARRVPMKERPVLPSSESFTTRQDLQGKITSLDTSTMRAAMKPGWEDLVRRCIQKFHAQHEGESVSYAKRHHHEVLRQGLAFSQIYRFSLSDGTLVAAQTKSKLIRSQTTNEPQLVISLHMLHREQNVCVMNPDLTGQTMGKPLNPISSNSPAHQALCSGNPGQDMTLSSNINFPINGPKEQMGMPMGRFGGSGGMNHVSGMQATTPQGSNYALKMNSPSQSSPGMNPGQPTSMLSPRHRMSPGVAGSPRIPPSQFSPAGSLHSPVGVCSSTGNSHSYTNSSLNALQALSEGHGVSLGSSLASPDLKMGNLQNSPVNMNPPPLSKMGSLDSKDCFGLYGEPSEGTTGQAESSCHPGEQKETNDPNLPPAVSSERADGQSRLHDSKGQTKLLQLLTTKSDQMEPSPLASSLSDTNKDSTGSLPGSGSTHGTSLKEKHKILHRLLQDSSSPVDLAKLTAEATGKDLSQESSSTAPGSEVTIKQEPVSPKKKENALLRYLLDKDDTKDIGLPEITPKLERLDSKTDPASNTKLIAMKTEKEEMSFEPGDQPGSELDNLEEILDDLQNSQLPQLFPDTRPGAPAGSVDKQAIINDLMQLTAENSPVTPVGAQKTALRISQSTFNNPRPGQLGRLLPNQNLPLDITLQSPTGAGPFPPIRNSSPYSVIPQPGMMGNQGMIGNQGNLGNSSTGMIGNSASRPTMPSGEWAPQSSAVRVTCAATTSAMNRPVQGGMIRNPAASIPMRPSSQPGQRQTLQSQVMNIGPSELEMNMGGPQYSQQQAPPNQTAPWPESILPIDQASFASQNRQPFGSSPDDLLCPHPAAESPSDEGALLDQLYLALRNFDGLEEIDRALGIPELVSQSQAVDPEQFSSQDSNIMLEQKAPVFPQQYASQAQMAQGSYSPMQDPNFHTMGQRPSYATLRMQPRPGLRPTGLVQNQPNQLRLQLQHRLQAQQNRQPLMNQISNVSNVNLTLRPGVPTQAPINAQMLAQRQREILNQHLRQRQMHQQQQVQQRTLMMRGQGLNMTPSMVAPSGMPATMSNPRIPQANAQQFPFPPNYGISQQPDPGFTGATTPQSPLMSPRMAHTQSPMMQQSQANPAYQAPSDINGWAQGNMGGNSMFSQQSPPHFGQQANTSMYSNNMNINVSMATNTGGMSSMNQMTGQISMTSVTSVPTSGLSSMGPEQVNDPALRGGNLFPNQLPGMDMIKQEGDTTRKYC
# [5] = Gal4-VP16 luciferase reporter inhibitors, counter-screen for COUP-TFII antagonist project, cell-based, luminescence, HEK293 (AID 687007); details: at 8.5 µM, stronger effect = higher value
# [6] = target: COUP transcription factor 2 (Homo sapiens) (UniProt P24468); test: NR2F2 transcriptional activity inhibitors, confirmation, cell-based, luciferase reporter, HEK293, triplicate (AID 687008;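 active = mean inhibition over three repeats above a set limit taken from the earlier primary screen, cut at about 38% in these data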;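 note: 100% = cells given the luciferase reporter alone without the COUP-TF2 vector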); details: HEK293 NGFI-A luciferase reporter, luminescence; at 8.5 µM; stronger effect = higher value
# COUP transcription factor 2 (Homo sapiens), sequence (P24468 whole entry, looked up): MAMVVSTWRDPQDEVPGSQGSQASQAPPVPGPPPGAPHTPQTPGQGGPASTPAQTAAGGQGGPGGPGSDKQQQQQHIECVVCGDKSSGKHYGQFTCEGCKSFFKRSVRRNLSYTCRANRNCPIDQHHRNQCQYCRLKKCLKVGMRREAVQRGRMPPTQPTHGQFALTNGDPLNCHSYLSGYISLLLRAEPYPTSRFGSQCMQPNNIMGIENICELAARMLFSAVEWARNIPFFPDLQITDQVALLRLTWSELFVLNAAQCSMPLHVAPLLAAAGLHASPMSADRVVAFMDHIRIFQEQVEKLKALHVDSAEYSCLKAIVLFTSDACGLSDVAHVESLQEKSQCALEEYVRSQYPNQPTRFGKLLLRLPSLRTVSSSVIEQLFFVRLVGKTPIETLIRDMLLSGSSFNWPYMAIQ
# [7] = target: Galanin receptor type 2 (Homo sapiens) (UniProt O43603); test: GALR2 antagonists, retest of hits, confirmation, cell-based (AID 866; in the data active = inhibition above about 27%;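 note: cells stimulated with galanin at about its EC80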); details: GALR2-expressing cells, antagonist mode, at 4 µM, stronger effect = higher value
# Galanin receptor type 2 (Homo sapiens), sequence (O43603 whole entry, looked up): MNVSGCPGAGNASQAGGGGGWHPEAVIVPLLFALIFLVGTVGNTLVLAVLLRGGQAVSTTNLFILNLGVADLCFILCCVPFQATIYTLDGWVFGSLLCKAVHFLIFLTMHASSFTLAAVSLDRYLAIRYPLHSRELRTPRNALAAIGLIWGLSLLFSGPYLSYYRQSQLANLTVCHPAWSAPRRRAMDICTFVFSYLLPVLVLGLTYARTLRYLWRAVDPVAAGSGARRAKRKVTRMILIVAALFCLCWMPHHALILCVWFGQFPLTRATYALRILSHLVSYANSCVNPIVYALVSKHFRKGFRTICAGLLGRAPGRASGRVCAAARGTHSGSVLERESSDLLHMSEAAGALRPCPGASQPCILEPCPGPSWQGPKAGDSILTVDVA
# [8] = inhibitors of NFAT-driven beta-lactamase reporter, confirmation, counter-screen for GALR2 antagonist project, CHO NFAT-bla cells, FRET readout (AID 867;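 active = inhibition above the mean inhibition across tested compounds plus 3 SD, cut at about 27% in these data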;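 note: 0% = 500 nM thapsigargin stimulated wells and 100% = unstimulated BSA only wells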); details: thapsigargin-stimulated, at 4.2 µM, stronger effect = higher value
# [9] = target: (Lyso)-N-acylphosphatidylethanolamine lipase (Mus musculus) (UniProt Q8VD66); test: ABHD4 inhibitors, retest, confirmation, biochemical, fluorescence polarization, mouse (AID 720658;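 active = mean inhibition across replicates above the hit cutoff set in the primary screen, cut at about 30% in these data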;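 note: 0% = wild-type ABHD4 with DMSO and 100% = catalytically dead S159A mutant with DMSO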); details: purified mABHD4, FP-Rh probe fluorescence polarization; at 8.92 µM; stronger effect = higher value
# (Lyso)-N-acylphosphatidylethanolamine lipase (Mus musculus), sequence (Q8VD66 whole entry, looked up, the tested form may be a part): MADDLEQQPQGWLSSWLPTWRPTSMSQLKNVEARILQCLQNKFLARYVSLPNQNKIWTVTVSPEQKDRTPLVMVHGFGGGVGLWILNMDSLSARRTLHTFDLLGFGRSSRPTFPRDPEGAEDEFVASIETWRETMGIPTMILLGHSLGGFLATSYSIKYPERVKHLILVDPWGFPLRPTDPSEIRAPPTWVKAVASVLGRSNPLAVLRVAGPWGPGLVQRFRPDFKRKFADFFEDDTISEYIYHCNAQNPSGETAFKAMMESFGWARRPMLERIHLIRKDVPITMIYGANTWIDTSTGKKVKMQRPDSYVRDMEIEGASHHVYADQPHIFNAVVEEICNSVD
# [10] = target: Oxysterols receptor LXR-beta (Homo sapiens) (UniProt P55055); test: LXR agonists, Gal4 luciferase reporter, confirmation, counter-screen for hcDAF-12 agonist project, cell-based, luminescence, HEK293, H. contortus campaign (AID 743027;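 active = mean percent activation of the reporter above a cutoff set as the average over tested compounds plus their standard deviation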); details: HEK293 Gal4-LXR tk-luc reporter, 24 h, at 6.8 µM, stronger effect = higher value, normalized: DMSO 0%, positive control 100%
# Oxysterols receptor LXR-beta (Homo sapiens), sequence (P55055 whole entry, looked up, the tested form may be a part): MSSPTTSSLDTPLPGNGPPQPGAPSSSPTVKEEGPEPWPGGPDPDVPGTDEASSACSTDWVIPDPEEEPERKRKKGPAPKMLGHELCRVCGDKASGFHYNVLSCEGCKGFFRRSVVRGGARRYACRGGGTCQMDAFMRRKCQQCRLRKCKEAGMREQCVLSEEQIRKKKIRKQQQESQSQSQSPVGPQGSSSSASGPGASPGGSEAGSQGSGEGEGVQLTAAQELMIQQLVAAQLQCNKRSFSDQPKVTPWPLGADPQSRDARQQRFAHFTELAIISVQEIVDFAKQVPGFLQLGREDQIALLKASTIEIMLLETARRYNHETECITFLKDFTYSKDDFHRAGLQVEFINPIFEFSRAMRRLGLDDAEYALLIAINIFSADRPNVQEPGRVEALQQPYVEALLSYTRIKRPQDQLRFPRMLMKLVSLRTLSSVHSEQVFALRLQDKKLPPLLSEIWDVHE
# [11] = test system: Nuclear hormone receptor DAF-12 (Haemonchus contortus); test: H. contortus DAF-12 receptor agonists, confirmation, cell-based, luminescence, HEK293, lit1-tk-luc, triplicate (AID 743032;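 active = mean activation across triplicate tests above the threshold derived from the earlier primary screen, cut at about 5.5% in these data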;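 note: 0% = DMSO only wells and 100% = 3 µM Δ7-dafachronic acid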); details: HEK293 hcDAF-12 lit1-tk-luc reporter, at 6.8 µM, stronger effect = higher value, % of Δ7-dafachronic acid response
structure (smiles),measurement,setting,value
Cc1ccc(C(=O)NCC(=O)O)cc1S(=O)(=O)N1CCCCC1,inhibition,[1],2.01%
same,inhibition,[2],5.08%
C=CCn1c(=O)c(C(=O)Nc2ncccc2O)c(O)c2ccccc21,inhibition,[1],-7.93%
same,inhibition,[2],16.6%
Cc1ccc(-c2nc(CSCC(=O)NC3CCN(Cc4ccccc4)CC3)c(C)o2)cc1,inhibition,[3],11%
same,inhibition,[4],33.9%
same,inhibition,[5],0.41%
same,inhibition,[6],22.5%
O=C(c1c(F)cccc1F)N1CCN(S(=O)(=O)c2ccc3c(c2)OCCO3)CC1,inhibition,[3],-6.59%
same,inhibition,[4],23.6%
same,inhibition,[5],-10.6%
same,inhibition,[6],23.4%
COc1ccc(C(=O)NC(=S)NNC(=O)CCc2ccccc2)cc1,inhibition,[1],4.22%
same,inhibition,[2],13%
CN(C)S(=O)(=O)c1cccc(NC(=O)COC(=O)C2(c3ccccc3F)CCCC2)c1,inhibition,[7],17.7%
same,inhibition,[8],15.1%
same,inhibition,[3],-4.31%
same,inhibition,[4],0.58%
Cc1cc(C(=O)CCC(=O)NNC(=O)c2ccccc2O)c(C)s1,inhibition,[1],-14.4%
same,inhibition,[2],11.4%
CCC(=O)NC(=S)Nc1ccc(NC(=O)c2ccco2)c(Cl)c1,inhibition,[1],3.69%
same,inhibition,[2],13.4%
CCN(C(=O)Nc1cccc2ccccc12)c1ccccc1,inhibition,[1],2.01%
same,inhibition,[2],3.23%
COc1ccc(Br)cc1C(=O)NC(=S)Nc1cc(-c2nc3ccccc3[nH]2)ccc1C,inhibition,[1],17.9%
same,inhibition,[2],34.4% (active)
O=C(Nc1ccc(S(=O)(=O)N2CCOCC2)cc1)C1CCN(S(=O)(=O)c2ccc(Cl)cc2)CC1,inhibition,[5],0.86%
same,inhibition,[6],12.2%
Cc1ccc(-c2nn(-c3ccccc3)cc2/C=C/C(=O)Nc2cccc(S(N)(=O)=O)c2)cc1,inhibition,[1],26.6% (active)
same,inhibition,[2],48.1% (active)
CN1CCN(/N=C/c2ccc(C#N)cc2)CC1,inhibition,[1],1.63%
same,inhibition,[2],2.78%
O=C(c1cc(C(=O)N2CCN(c3ccc(F)cc3)CC2)cc([N+](=O)[O-])c1)N1CCN(c2ccc(F)cc2)CC1,inhibition,[5],-2.78%
same,inhibition,[6],46.7% (active)
Cc1cccc(N2CCN(Cc3nc(C4CC4)no3)CC2)n1,inhibition,[9],-2.12%
NS(=O)(=O)c1ccc(CCNC(=O)c2ccc(Cl)c(S(=O)(=O)N3CCCCCC3)c2)cc1,inhibition,[5],5.82%
same,inhibition,[6],39.1% (active)
COc1cc(/C=C/C(=O)n2cnc3ccccc32)cc(OC)c1OC,inhibition,[5],-14.2%
same,inhibition,[6],16.1%
COc1ccc(NC(=O)C2Cc3c(-c4cccc(NC(C)=O)c4)ccnc3O2)cc1OC (stereo unspecified),inhibition,[5],-1.35%
same,inhibition,[6],14.6%
Cc1ccccc1CS(=O)(=O)Cc1ccc(C(=O)Nc2ccc(Cl)cc2)o1,inhibition,[5],-1.58%
same,inhibition,[6],41.5% (active)
CCc1ccc(-c2nc(SCC(=O)NC3CCCC3)n[nH]2)cc1,inhibition,[5],-22.9%
same,inhibition,[6],11.9%
CCOC(=O)N1CCN(C(=O)C[C@@H]2C(=O)N(CCc3ccc(Cl)cc3)C3=CCCC[C@]32C(=O)OCC)CC1,inhibition,[5],-8.45%
same,inhibition,[6],9.27%
COc1cc(C(=O)Nn2c(O)c(C3=c4ccccc4=NC3=O)sc2=S)ccc1O,inhibition,[9],77.4% (active)
Cc1nc(C(=O)NCc2ccccc2)sc1C1(C)CC(c2cccnc2)=NO1 (stereo unspecified),inhibition,[5],-2.73%
same,inhibition,[6],6.06%
COc1ccc(OC)c(CNC(=O)Cn2nc(C)c3c(C)n(-c4ccc(C)cc4)nc3c2=O)c1,inhibition,[5],-4.78%
same,inhibition,[6],51.1% (active)
Cc1ccc(-n2nc3c(=O)n(C(C)C(=O)NCc4ccc5c(c4)OCO5)nc(C)c3c2C)cc1 (stereo unspecified),inhibition,[5],-6.28%
same,inhibition,[6],11.8%
CN(c1cccc(NC(=O)c2ccc(CN3CCc4ccccc4C3)cc2)c1)S(C)(=O)=O,inhibition,[5],4.04%
same,inhibition,[6],41.2% (active)
Cc1cc2ccccc2n1CCNC(=O)COc1ccc2ccccc2c1,inhibition,[1],8.77%
same,inhibition,[2],2.99%
same,inhibition,[9],1.54%
Cc1ccc(CNC(=O)Nc2nnc([C@H]3C[C@H](O)[C@@H](CO)O3)s2)cc1,inhibition,[5],-1.25%
same,inhibition,[6],11.2%
Cc1ccc(Nc2nc(CSc3nnc(-c4ccncc4)n3-c3ccccc3C)cs2)cc1,inhibition,[5],-8.65%
same,inhibition,[6],11.9%
CCCCn1c(SCc2ncc(-c3ccccc3)o2)nc2cc(S(N)(=O)=O)ccc21,inhibition,[5],6.53%
same,inhibition,[6],14.4%
CCOC(=O)Cn1c2c(n(-c3ccc(F)cc3)c1=O)C=C(c1ccccc1)[C@@H](C)C(C(=O)N(C)C1CCCCC1)=C2,inhibition,[9],29.3%
C/C(=N\NC(=O)c1ccc(C)cc1)C1C(=O)c2ccccc2C1=O,inhibition,[9],35.3% (active)
N#CC(C#N)=CN=c1ccn(Cc2ccc(Cl)cc2Cl)cc1,inhibition,[5],-2.5%
same,inhibition,[6],9.12%
Cc1ccc(NC(=O)C2CC(=O)N(c3ccc4c(c3)OCCO4)C2)cc1S(=O)(=O)N1CCCCCC1 (stereo unspecified),inhibition,[5],-2.18%
same,inhibition,[6],14.1%
CCOC(=O)C1(CCOc2ccccc2)CCN(Cc2cc(OC)cc(OC)c2)CC1,inhibition,[5],6.8%
same,inhibition,[6],9.24%
NS(=O)(=O)c1ccc(CCNc2nc(C(F)(F)F)nc3ccccc23)cc1,inhibition,[5],-10.4%
same,inhibition,[6],0.16%
O=C(N/N=C/c1cc([N+](=O)[O-])ccc1O)/C(=C\c1cccs1)NC(=O)c1ccccc1,inhibition,[1],-11.3%
same,inhibition,[2],35% (active)
O=S1(=O)c2c(cccc2N2CCCC2)O[C@H](COCc2ccccc2)CN1C1CC1,inhibition,[1],-4.17%
same,inhibition,[2],1.77%
c1ccc(Cc2ccc(OCCn3ccnc3)cc2)cc1,inhibition,[5],-6.15%
same,inhibition,[6],9.96%
Cc1ccc(OCC(=O)Nc2ccc(N3CCN(C(=O)c4ccco4)CC3)cc2)c(C)c1,inhibition,[5],4.51%
same,inhibition,[6],24.3%
O=[N+]([O-])c1cc(Br)c(O)c(/C=N/Nc2nc3ccccc3s2)c1,inhibition,[9],69.5% (active)
CCN(CC)P(=O)(C(NC(=O)OC)C(F)(F)C(F)(F)C(F)(F)C(F)F)N(CC)CC (stereo unspecified),inhibition,[5],7.83%
same,inhibition,[6],14.8%
Cc1ccccc1OCC(=O)Nc1ccc(N2CCN(C(=O)C(C)C)CC2)c(Cl)c1,inhibition,[5],-4.24%
same,inhibition,[6],10.5%
CC/C(=C(/c1ccccc1)c1ccc(OCC[N+](C)(C)C)cc1)c1ccccc1,inhibition,[9],36.6% (active)
CCOCC(=O)NCc1ccc2c(c1)cc(C)n2C,inhibition,[1],6.46%
same,inhibition,[2],6.18%
CN(CCc1ccccc1)C(=O)c1cccc(NC(=O)Cc2cccc(NC(=O)C3CCCN(C(=O)CCc4ccccc4)C3)c2)c1 (stereo unspecified),inhibition,[5],-3.76%
same,inhibition,[6],15.9%
CCC(=O)Nc1ccc(C(=O)CSc2nnc(CNc3ccc(Cl)cc3)o2)cc1OC,inhibition,[5],-6.4%
same,inhibition,[6],17.3%
CCOC(=O)[C@H]1Nc2ccc(Cl)cc2[C@@H]2[C@H]1C1CC(c3ccccc31)N2C(=O)OCc1ccccc1 (stereo partly specified),inhibition,[9],42% (active)
O=C(Nc1ccc(S(=O)(=O)NCC2CCCO2)cc1)c1ccc(F)cc1 (stereo unspecified),inhibition,[5],3.93%
same,inhibition,[6],13.8%
CN(C(=O)c1cccc(NC(=O)Cc2cccc([N+](=O)[O-])c2)c1)C1CCCCC1,inhibition,[5],-3.36%
same,inhibition,[6],1.83%
Cc1cccc(-n2cnc(C(=O)NNC(=S)Nc3ccccc3)c2)n1,inhibition,[9],57.2% (active)
COc1ccc(C(=O)C[n+]2ccc(C)cc2)cc1,activation,[10],-0.34%
same,activation,[11],0.77%
O=C(COC(=O)c1ccc(O)cc1O)c1ccc2c(c1)OCCO2,inhibition,[9],40.2% (active)
COc1ccc(Br)cc1/C=N/Nc1ccc(Cl)c(C(=O)O)c1,inhibition,[9],32.5% (active)
CC(C)c1ccc(CC(=O)N2CCC2(C)C(=O)NS(=O)(=O)c2ccc(C(C)(C)C)cc2)cc1 (stereo unspecified),inhibition,[9],68.5% (active)
Nc1[nH]c(C(=O)c2ccc(Br)cc2)c(-c2ccc3c(c2)OCO3)c1C(=O)NCCc1c[nH]c2ccccc12,inhibition,[9],36.9% (active)
CCOc1cc(/C=C2/N=C(c3ccc(C(C)(C)C)cc3)OC2=O)cc(Cl)c1OS(C)(=O)=O,inhibition,[9],18.8%
COc1ccccc1OCc1nc2ccccc2s1,activation,[10],1.64%
same,activation,[11],17.7% (active)
OCCNc1nc(Nc2ccc(Cl)c(Cl)c2)nc2ccccc12,inhibition,[9],40.4% (active)
Fc1ccc2nc(Nc3nc4c(s3)CCCC4)sc2c1,activation,[10],1.24%
same,activation,[11],11.5% (active)
O=C(O)c1ccccc1/C=N/Nc1ccc(S(=O)(=O)Nc2ccc(Cl)cc2)cc1[N+](=O)[O-],inhibition,[9],50.4% (active)
CC(C)(C)C(=O)OCc1nc(-c2ccc(O)c(O)c2)cs1,inhibition,[9],28.1%
Cc1ccc(NC(=O)Cc2nc(COC(=O)C(C)NS(=O)(=O)c3ccc(C)cc3)cs2)cc1 (stereo unspecified),inhibition,[9],7.11%
CC(=O)Oc1ccc(N(C(C)=O)S(=O)(=O)c2ccc3ccccc3c2)cc1Br,inhibition,[9],30.6% (active)
CC1CCN(c2ccc(C(=O)O)cc2NS(=O)(=O)c2ccc(Br)s2)CC1,inhibition,[9],47.5% (active)
CCOc1ccc(C2c3[nH]c4ccccc4c3CCN2Cc2cn(CC)nc2C)cc1 (stereo unspecified),activation,[10],-0.18%
same,activation,[11],3.63%
COc1ccc(Br)cc1/C=N/Nc1ccc(S(=O)(=O)Nc2ccccc2C(=O)O)cc1[N+](=O)[O-],inhibition,[9],20.7%
CCOC(=O)C1=C(C)N=C2c3ccccc3C(=O)C2C1c1ccc(Br)cc1 (stereo unspecified),inhibition,[9],44.8% (active)
COc1ccc2nc(Nc3nc4ccc(NC(C)=O)cc4s3)sc2c1,inhibition,[9],39.4% (active)
O=C(NC(Cc1c[nH]c2ccccc12)C(=O)O)/C(=C/c1ccco1)NC(=O)c1ccccc1 (stereo unspecified),activation,[10],0.05%
same,activation,[11],3.64%
CCOc1ccc2nc(Nc3nc4ccc(NC(C)=O)cc4s3)sc2c1,inhibition,[9],30.9% (active)
